Compound activity deposited in PubChem by several laboratories.
Rows were chosen to be rich in hits. Some 1.5% of all compounds tested hit in one or more screens of this group.
DAGLB inhibitor – diacylglycerol lipase beta (human) inhibition; Q8NCG7; HEK293T DAGLB membrane lysate, EnzChek fluorogenic substrate; inhibition, % at 5.17 µM; 0.059% of 340,000 active; in the data active = inhibition above about 34%
TMEM16A inh – mouse TMEM16A channel inhibition, primary screen. Q8BHY3. HEK293 TMEM16A/YFP iodide influx fluorescence, ionomycin. normalized B-score (activity score, 25-100; higher = stronger inhibition) at 10 µM. 1.2% of 310,000 active. AID 588511;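 active = ratio plate-corrected score three or more library SD toward inhibition, starting fluorescence score within five deviations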;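 note: score derived from kinetic fluorescence span divided by baseline fluorescence per well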
ABCB6 inh 2 – human ABCB6 transporter inhibition | K562-ABCB6 porphyrin accumulation, flow cytometry, 1 h; hits give low values | 0.19% of 360,000 active | Q9NP58 | fluorescence ratio to DMSO, % at 10 µM | AID 602162;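 active = fluorescence ratio to DMSO below 75%, the collection mean minus 3 SD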;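 note: signal is porphyrin accumulated inside mitochondria; lower ratio means ABCB6 inhibition with less porphyrin fluorescence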
TMEM16A act – mouse TMEM16A channel activation, primary screen; HEK293 TMEM16A/YFP-H148Q/I152L, iodide quench fluorescence; hits give low values; B-score at 10 µM; 0.3% of 340,000 active;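 active = fluorescence-ratio B-score plate-corrected deviation score at least 3 library SD below zero, with starting fluorescence score within 5 deviations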;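 note: channel opened by trigger with iodide after compound preincubation; score built on the fluorescence ratio of max minus min over baseline; more negative score means more quench and so TMEM16A activation or potentiation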
iPSC survival up – hiPSC single-cell survival enhancement. ATPlite luminescence; 100% = ROCK inhibitor wells, 0% = DMSO. survival enhancement, % at 20 µM. 0.044% of 360,000 active. AID 602274; in the data active = survival enhancement above about 18%;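 note: cells exposed to compounds for 16 hours before the ATP read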
TMEM16A reconf – re-confirmation of mouse TMEM16A chloride channel inhibitors. shares compounds with TMEM16A inh. HEK293 TMEM16A/YFP-H148Q, iodide quench fluorescence; ionomycin added to raise cell calcium. inhibition, % at 10 µM. 39% of 2,300 active. AID 652189;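 active = mean duplicate percent inhibition, scaled so buffer wells are 0 and the reference blocker 100, over three buffer SD above buffer mean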
TMEM16A Ca cntr – calcium mobilization counter-screen hit for TMEM16A inhibitor series. shares compounds with TMEM16A inh. 2% of 2,300 active. TMEM16A/YFP HEK293, Fluo4 calcium mobilization. calcium response (% of ionomycin), % at 10 µM. AID 652231;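 active = duplicate-averaged calcium signal over 20% of the ionomycin maximum, relative to buffer baseline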;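 note: each well's signal is peak minus trough fluorescence divided by its pre-addition baseline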
YFP-HEK293 quench – counter-screen for TMEM16A inhibitors: effect in parental YFP-HEK293 cells; iodide YFP quench, ionomycin; YFP ratio F(max-min)/F0 at 10 µM; 2,300 tested, under 10 active; shares compounds with TMEM16A inh;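 active = yellow fluorescent protein signal ratio exceeding the buffer control mean by over 5 SD of those controls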;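 note: ratio is mean of duplicate wells from kinetic YFP trace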
ClC-1 rat inh – selectivity of TMEM16A inhibitors: inhibition of rat ClC-1 chloride channel; CHO ClC-1-YFP, iodide influx fluorescence quench; iodide control reads 0, buffer control 100; shares compounds with TMEM16A inh; 2,300 tested, under 10 active; ratio percent, % at 10 µM;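 active = duplicate-mean ratio percent above the mean of iodide-only control wells, which defines zero, plus 5 of their SD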;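 note: higher percent means stronger block of ClC-1 iodide influx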
Target sequence (P35524 whole entry, looked up): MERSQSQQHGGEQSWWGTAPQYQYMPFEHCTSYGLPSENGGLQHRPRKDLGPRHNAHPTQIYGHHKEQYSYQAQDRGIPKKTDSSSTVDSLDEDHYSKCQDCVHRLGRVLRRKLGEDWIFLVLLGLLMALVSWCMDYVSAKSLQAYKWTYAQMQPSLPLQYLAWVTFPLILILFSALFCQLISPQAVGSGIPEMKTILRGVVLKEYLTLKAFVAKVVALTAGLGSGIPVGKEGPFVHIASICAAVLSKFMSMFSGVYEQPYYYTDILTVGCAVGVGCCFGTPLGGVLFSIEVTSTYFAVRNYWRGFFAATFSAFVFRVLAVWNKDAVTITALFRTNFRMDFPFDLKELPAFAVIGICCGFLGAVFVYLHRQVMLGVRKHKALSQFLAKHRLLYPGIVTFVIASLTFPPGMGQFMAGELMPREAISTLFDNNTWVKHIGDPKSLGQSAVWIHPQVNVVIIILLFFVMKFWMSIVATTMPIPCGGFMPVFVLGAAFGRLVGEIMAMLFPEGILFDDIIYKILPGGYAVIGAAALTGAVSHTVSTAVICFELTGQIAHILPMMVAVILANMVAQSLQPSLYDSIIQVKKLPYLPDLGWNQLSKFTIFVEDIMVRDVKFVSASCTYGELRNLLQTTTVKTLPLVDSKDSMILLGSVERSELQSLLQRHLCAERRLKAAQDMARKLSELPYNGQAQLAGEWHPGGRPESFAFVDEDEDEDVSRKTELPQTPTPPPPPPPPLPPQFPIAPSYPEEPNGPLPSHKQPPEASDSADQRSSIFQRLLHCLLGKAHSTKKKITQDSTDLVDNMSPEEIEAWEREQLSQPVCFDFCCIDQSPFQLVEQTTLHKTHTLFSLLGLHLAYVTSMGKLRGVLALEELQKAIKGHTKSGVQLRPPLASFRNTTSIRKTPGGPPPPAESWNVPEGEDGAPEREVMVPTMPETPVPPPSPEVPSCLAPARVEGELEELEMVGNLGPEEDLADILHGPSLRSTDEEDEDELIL
A number is an active result; 0 = inactive; - = no result shown.

SMILES	DAGLB inhibitor	TMEM16A inh	ABCB6 inh 2	TMEM16A act	iPSC survival up	TMEM16A reconf	TMEM16A Ca cntr	YFP-HEK293 quench	ClC-1 rat inh
CCOC(=O)C(CCC(=O)O)(CCC(C)C)c1csc(N)n1 (stereo unspecified)	0	100	0	0	0	0	0	0	0
COc1ccc(Cl)cc1NC(=O)CN(C)C(=O)c1sccc1-c1ccccc1	0	-	0	0	0	-	-	-	-
CCOC(=O)c1sc(N2C(=O)C(O)=C(C(=O)c3ccco3)C2c2cccc(Cl)c2)nc1C (stereo unspecified)	0	25	0	0	0	0	0	0	0
COc1ccc(Cl)cc1NS(=O)(=O)c1cccc(C(=O)NC2CCN(Cc3ccccc3)CC2)c1	0	-	0	0	0	-	-	-	-
COc1cc(C(=O)NCC(=O)N2CCN(S(=O)(=O)c3ccccc3)CC2)cc(OC)c1OC	0	0	0	0	0	-	-	-	-
O=C(CCCN1C(=O)c2ccccc2C1=O)N1CCc2ccccc2C1	0	25	0	0	0	0	0	0	0
Cc1ccc(NC(=O)c2ccccc2NS(=O)(=O)c2ccc(F)cc2)cc1S(=O)(=O)N1CCCCC1	0	25	0	0	0	45%	0	0	0
O=C(CS(=O)CC(=O)N(CC(=O)NC1CCCC1)C1CCCC1)Nc1ccc(F)cc1 (stereo unspecified)	0	25	0	-	0	0	0	0	0
CC1CCN(c2ccc(S(=O)(=O)N3CCC(C)CC3)cc2N)CC1	0	25	0	0	0	30%	0	0	0
O=S(=O)(c1ccccc1)N1CCN=C1SCc1ccc(Cl)cc1	0	25	0	0	0	0	0	0	0
Cc1ccnc(Nc2nc(-c3ccc(F)cc3)cs2)c1	0	100	0	0	0	0	0	0	0
CN(C)Cc1cc(O)c(CN(C)C)cc1O	0	0	0	0	0	0	0	0	0
COc1cccc(CC(=O)N(CCC2=CCCCC2)c2c(N)n(Cc3ccccc3)c(=O)[nH]c2=O)c1	0	0	0	0	0	-	-	-	-
CCN(CC)S(=O)(=O)c1cc(C(=O)Nc2ccncc2)ccc1Cl	0	100	0	0	0	0	0	0	0
Cc1c(C(=O)NC2CCC(C)CC2)oc2ccccc12 (stereo unspecified)	0	0	0	0	0	-	-	-	-
CC(C)c1ccc(C(=O)Nc2ccc(CN3CCOCC3)cc2)cc1	0	100	0	0	0	0	0	0	0
Cc1ccc(C(=O)Nc2nc(=O)n(C(=O)c3ccccc3C)s2)cc1	0	25	0	0	0	26%	0	0	0
COc1ccc(NC(=O)N2CCCC2)cc1OC	0	25	0	0	0	0	0	0	0
O=S(=O)(Nc1nc2ccccc2nc1N1CCc2ccccc2C1)c1ccc(Cl)cc1	0	25	0	0	0	50%	0	0	0
O=C(NCCc1ccccc1)C(c1cccs1)N(C(=O)c1csnn1)C1CC1 (stereo unspecified)	0	25	0	0	0	0	0	0	0
COc1ccc(C(=O)N/N=C/c2ccc(N(C)c3ccccc3)cc2)cc1	-	25	0	0	0	0	0	0	0
O=C(O)CCCC1(C(=O)O)CCCC1	0	-	0	0	0	-	-	-	-
CCCc1cc(C(=O)NNC(=S)NCc2ccccc2)cs1	0	100	0	0	0	0	0	0	0
N#C/C(=C\c1ccc(Sc2nc3ccccc3[nH]2)o1)c1ccccc1	0	100	0	0	0	22.0%	0	0	0
O=C(O)Cn1cc(C(=S)N2CCOCC2)c2ccccc21	0	25	0	0	0	0	0	0	0
SMILES	DAGLB inhibitor	TMEM16A inh	ABCB6 inh 2	TMEM16A act	iPSC survival up	TMEM16A reconf	TMEM16A Ca cntr	YFP-HEK293 quench	ClC-1 rat inh
CCOCCCNC(=O)Cn1nc(Cc2ccncc2)c2ccccc2c1=O	0	0	0	0	0	-	-	-	-
Cc1ccccc1OCC(=O)N1N=C(C(F)(F)F)CC1(O)C(C)(C)C (stereo unspecified)	0	25	0	0	0	0	0	0	0
COC(=O)C(Cc1ccc(OC(=O)c2ccc(Cl)cc2)cc1)N1Cc2ccccc2C1=O (stereo unspecified)	0	100	0	0	0	24%	0	0	0
COc1ccc(-c2cc(C(F)(F)F)nc(SCCC(=O)N3CCCC3)n2)cc1	0	100	0	0	0	0	0	0	0
COc1cccc(-c2cnc(C(O)c3ccc(C)cc3C)[nH]2)c1 (stereo unspecified)	-	-	0	-	0	-	-	-	-
CN(c1ccccc1)S(=O)(=O)c1cccc(NC(=O)CSc2nnc(N)s2)c1	0	100	0	0	0	35.0%	0	0	0
NS(=O)(=O)c1ccc(NCc2ccccc2OCc2ccccc2F)cc1	0	0	0	0	0	-	-	-	-
Cn1c(COc2cccc3ccccc23)nnc1SCC(=O)OC1CCCCC1	0	0	0	0	0	-	-	-	-
COc1cc(Br)c(CC(=O)NC2CC2)cc1OC	0	0	0	0	0	-	-	-	-
Cc1ccccc1CNC(=O)Cn1cnc(S(=O)(=O)N2CCCC2)c1	0	0	0	0	0	-	-	-	-
COc1ccc(-c2nn(-c3ccccc3)cc2/C=N/NC(=O)c2ccc3c(c2)OCO3)cc1	-	0	-	-	-	-	-	-	-
O=S(=O)(Nc1nc2ccccc2nc1N1CCc2ccccc2C1)c1ccc(Br)cc1	0	0	0	0	0	-	-	-	-
CCOC(=O)c1c(NC(=O)c2ccncc2)sc(C)c1C	0	0	0	0	0	-	-	-	-
CCN(CC)S(=O)(=O)c1cc(-c2nnc(-c3ccc(Br)cc3)o2)ccc1Cl	0	25	0	0	0	0	0	0	0
COc1cccc(CN(C)C[C@@H]2OCc3cnnn3CCCC(=O)N([C@@H](C)CO)C[C@H]2C)c1	0	-	0	-	0	-	-	-	-
O=C1Nc2ccc(C(=O)O)c(O)c2C1=O	0	-	0	0	0	-	-	-	-
